Test results reported in PubChem BioAssay (Tox21).
Results filed as inconclusive are left out. A call without a number means that no potency is given here. The source made the active and inactive calls. Calls come from the whole dose curve; as a rule, active = well fitted cell-killing curve with a large enough effect in the repeat runs; inconclusive = weak or mixed curves, or effect the other way; inactive = no such curve, though single readings can be large or run the other way.

Experiment: qHTS assay to identify small molecule agonists of the farnesoid-X-receptor (FXR) signaling pathway - cell viability counter screen (AID 743218); note: nearly all actives have a fitted effect of over 45% in size
Settings: FXR-bla HEK293T viability, CellTiter-Glo luminescence, 16 h; series mostly up to 62.6 µM
Text: U.S. Tox21 Program National Center for Advancing Translational Sciences [NCATS] NIH Chemical Genomics Center [NCGC] U.S. Environmental Protection Agency [EPA] National Institutes of Environmental Health Sciences [NIEHS] National Toxicology Program [NTP] U.S. Food and Drug Administration [FDA] Tox21 Assay Overview: The farnesoid-X-receptor (FXR), a nuclear hormone receptor, is highly expressed in liver, intestine, kidney and adrenal cortex. Natural ligands of FXR are the bile acids (Cholic acid, Chenodeoxy cholic acid etc). FXR is an important regulator of diverse metabolic pathways, including the bile acid homeostasis, lipid and glucose metabolisms. FXR regulates the expression of target genes by binding either as a monomer or as a heterodimer with the retinoid X receptor (RXR). Numerous studies have reported that FXR exerts protective function during cholestasis, diabetes, liver regeneration, and cancer. To identify compounds that activate FXR signaling, GeneBLAzer FXR-UAS-bla HEK 293T cell line (Invitrogen, Carlsbad, CA) containing a beta-lactamase reporter gene under the control of a UAS response element was used to screen the Tox21 10K compound library. The cytotoxicity of the Tox21 compound library against the FXR-bla cell line was tested in parallel by measuring the cell viability using CellTiter-Glo assay in the same wells.
Tox21 Assay Protocol Summary: FXR-bla cells were dispensed at 5000 cells/5uL/well in 1536-well black wall/clear bottom plates using a Multidrop Combi (Thermo Fisher Scientific, Waltham, MA) dispenser. After the assay plates were incubated at 37 C and 5% CO2 for 5 h, 23 nL of compounds dissolved in DMSO, positive controls or DMSO only was transferred to the assay plate by a Pintool station (Kalypsys, San Diego, CA). The assay plates were incubated at 37C for 16 h. After 1 uL of LiveBLAzerTM B/G FRET substrate was added using a Bioraptr Flying Reagent Dispenser (FRD) workstation (Beckman Coulter, Indianapolis, IN), the plates were incubated at room temperature for 2 h, and fluorescence intensity was measured by an Envision plate reader (PerkinElmer, Shelton, CT). For cell viability readout that measures cytotoxicity, 4uL/well of CellTiter-Glo reagent was added into the assay plates using a Bioraptr FRD. After 30 min incubation at room temperature, the luminescence intensity in the plates was measured using a ViewLux plate reader (PerkinElmer).
Potency is the fitted concentration of half-maximal effect.

Compound	Potency
Nc1ccc(F)cc1	inactive
CC1CCC(C(C)CS)CC1S (stereo not given)	inactive
CCCCCCCCCCCCCCCCCC(=O)OCC(CC)CCCC (stereo not given)	inactive
COC1CCC=CO1 (stereo not given)	inactive
Cc1ccc(S(=O)(=O)NC(=O)NC2CCCCC2)cc1	inactive
CC(C)CC(O)CC(C)C	inactive
Cc1cccc(C)c1NC(=O)c1cc(S(N)(=O)=O)c(Cl)cc1O	inactive
Oc1ccc2c(c1)Cc1ccccc1-2	inactive
CCOCCC(=O)OCC	inactive
CCOC(=O)C(C)O (stereo not given)	inactive
COC(=O)C1=C(C)NC(C)=C(C(=O)OC(C)(C)CN(C)CCC(c2ccccc2)c2ccccc2)C1c1cccc([N+](=O)[O-])c1 (stereo not given)	inactive
Cc1cn([C@H]2C[C@H](F)[C@@H](CO)O2)c(=O)[nH]c1=O	inactive
O=C1NC(=O)c2cccc3cccc1c23	inactive
CCC(CO)(CO)[N+](=O)[O-]	inactive
Cc1ccc(Cl)cc1N	inactive
CC1=C2[C@@H]([C@H](C)CC[C@H]2/C=C(\C)C(=O)O)[C@H](O)C1	inactive
Cc1cc(CCCOc2c(C)cc(-c3noc(C(F)(F)F)n3)cc2C)on1	inactive
Cc1cc([N+](=O)[O-])ccc1N	inactive
CNC1CCCN(c2c(F)cc3c(=O)c(C(=O)O)cn(C4CC4)c3c2OC)C1 (stereo not given)	inactive
CCCCCC	inactive

Compound	Potency
NC(=O)CCCCC(N)=O	inactive
O=C(O)CCCc1c[nH]c2ccccc12	inactive
O=C(O)c1cccc(C[C@@H]2COc3ccc(OCc4nc5cc(F)ccc5s4)cc3[C@@H]2O)c1	inactive
CC(C)C1CCC(C(=O)N[C@H](Cc2ccccc2)C(=O)O)CC1 (stereo not given in full)	inactive
CC(=O)C(=O)CC(C)C	inactive
COc1cc(NS(=O)(=O)c2ccc(N)cc2)nc(C)n1	inactive
CN1CCCN(C(c2ccccc2)c2ccc(Cl)cc2)CC1 (stereo not given)	29.8 µM (active)
COc1cc(C(C)=O)ccc1OCCCN1CCC(c2noc3cc(F)ccc23)CC1	inactive
CCC1CCC(CCC(=O)O)C1 (stereo not given)	inactive
COC(=O)c1sccc1S(N)(=O)=O	inactive
O=C(O)CCS	inactive
C=CC(=O)O	inactive
C1=CCC2CC=CC2C1 (stereo not given)	inactive
CCC(=O)OCc1ccc(OC)cc1	inactive
CNc1c2c(nn1C)CCCC2	inactive
COC(C)(C)OC	inactive
Nc1ccc(S(=O)(=O)NCc2ccccc2)cc1	inactive
CCc1ccc(C)cc1	inactive
Cc1ccc(N(CC2=NCCN2)c2cccc(O)c2)cc1	inactive
CC(=O)OCC1=C(C(=O)O)N2C(=O)[C@@H](NC(=O)CSc3ccncc3)[C@H]2SC1	inactive
